Giardia killer = kills Giardia lamblia; Giardia lamblia trophozoite viability; activity change, % at 7.66 µM, hits read low; 340,000 tested, 0.15% active; AID 540267; in the data active = activity change below about -80%; inconclusive = between about -30% and that limit;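 also: parasites exposed to compound for two days anaerobically before the ATP read; % is scaled to controls: 0 for no effect and ±100 for the full control effect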
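Killing of trophozoites was scored by loss of ATP luminescence after a 48 hrs anaerobic exposure to compounds at 37 deg C, using 100 cells per well.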
Integrin act MD = activators of alpha7 integrin expression for muscular dystrophy. alpha7betagal myoblasts, beta-gal FDG fluorescence, 48 h. Potency, µM (top dose mostly 38.3 µM), for inactives: top-dose activation, usual class: activators. 350,000 tested, 0.064% active. AID 624291;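 also: potency is read from the fitted curve at half-maximal effect; 100% = response of the positive control SU9516; nearly all actives have a fitted effect of over 60% in size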
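Alpha7betagal+/- myoblasts (passage 13) were plated 16-24 hr, then exposed to compounds (1:260 dilution of DMSO stock) for 48 hours at 37C. After MPER lysis, β-galactosidase reporter activity was read as FDG fluorescence (ex 480/em 540) after 30 minutes.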
ERG-DNA inh = blocks human ERG Ets domain binding to DNA; P11308; fluorescence polarization, His-ERG Ets domain / labelled DNA; Potency, µM (top dose mostly 76.9 µM), for inactives: at the highest dose FP activity, negative = inhibition, hits mostly inhibitors; 370,000 tested, 0.028% active; active = well fitted inhibition curve with a large enough effect in the polarisation, with a control signal flat; inconclusive = small, poorly fitted or top-dose-only effect, or effect the other way, or a change in a side signal; inactive = no such curve, though single readings can be large or run the other way; the % refers to the polarisation;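 also: polarization taken with two DNA probes labelled with fluorescein and Texas red; potency is read from the fitted curve at half-maximal effect; % of control where 0% means no effect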
Target sequence (P11308 whole entry, looked up, the tested form may be a part): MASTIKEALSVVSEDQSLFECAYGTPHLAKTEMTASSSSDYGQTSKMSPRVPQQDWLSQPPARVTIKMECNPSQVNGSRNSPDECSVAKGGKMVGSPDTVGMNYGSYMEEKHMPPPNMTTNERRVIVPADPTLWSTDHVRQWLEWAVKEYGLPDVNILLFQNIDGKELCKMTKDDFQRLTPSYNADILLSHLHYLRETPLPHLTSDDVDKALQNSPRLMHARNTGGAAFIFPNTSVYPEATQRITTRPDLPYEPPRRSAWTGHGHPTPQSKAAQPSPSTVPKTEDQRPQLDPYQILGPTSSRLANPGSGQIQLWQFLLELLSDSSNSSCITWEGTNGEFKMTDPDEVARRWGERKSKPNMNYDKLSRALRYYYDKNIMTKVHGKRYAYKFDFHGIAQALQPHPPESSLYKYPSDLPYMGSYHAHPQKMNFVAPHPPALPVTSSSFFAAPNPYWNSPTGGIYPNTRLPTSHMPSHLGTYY
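His-tagged ERG Ets domain (1 uM in the protein solution; 300mM KCl, 50mM Tris-HCl, 1mM EDTA, 1mM DTT, pH 7.5) received compound, then a probe mix of 5 nM fluorescein-DNA and 100nM Texas-615-DNA. Fluorescence polarization was read for both dyes.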
RORgamma inh = ROR gamma (mouse) transcription inhibition; Drosophila S2 Gal4-RORgamma UAS-luciferase reporter, 20 h; Potency, µM (highest dose often 53.6 µM), for inactives: top-dose activity change, negative = inhibition, usual class: inhibitors; P51450; 310,000 tested, 5.4% active; AID 2551; also: potency is read from the fitted curve at half-maximal effect; % is scaled to controls: 0 for no effect and ±100 for the full control effect; nearly all actives have a fitted effect of over 60% in size
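Drosophila Schneider cells stably carrying a metallothionein-driven Gal4 DBD–ROR gamma fusion and a UAS-Photinus luciferase reporter were exposed to compound for 1 hr, then induced with copper sulfate (700 uM final) for 20 hr at ambient temperature before luminescence reading.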
Gal4-VP16 FLuc = Gal4-VP16 reporter inhibition counter-screen. Drosophila S2 Gal4-VP16 UAS-luciferase, luminescence, 20 h. Potency, µM (doses to about 53.6 µM), inactives show at the top dose activity, negative = inhibition, usual class: inhibitors. 310,000 tested, 3.5% active;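 also: Gal4-VP16 expression switched on by copper sulfate through the metallothionein promoter; potency is read from the fitted curve at half-maximal effect; % is scaled to controls: 0 for no effect and ±100 for the full control effect; nearly all actives have a fitted effect of over 50% in size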
* = called active by the depositor; ? = inconclusive; nt = no result shown; ! = not active in a repeat; [ ] = remark or other dose. This is one part of a sample in which hits are shown more often than they occur. Unless noted, calls follow the shape of the dose curve; as a rule, active = well fitted curve in the direction sought with a large enough effect; inconclusive = small, poorly fitted or top-dose-only effect, or another doubt; inactive = no such curve, though single readings can be large; an effect the other way counts as inactive or inconclusive.

SMILES	Giardia killer	Integrin act MD	ERG-DNA inh	RORgamma inh	Gal4-VP16 FLuc
Cc1ccc(CNC(=S)Nc2ccc(NS(=O)(=O)c3ccc(C)cc3)cc2)cc1	-12.6	-1.2%	25.6%	?	?
COc1ccc(N/N=C(/N=Nc2nc(C)cc(=O)[nH]2)c2ccccc2)cc1	-17.6	-35.3%	-17.7%	?	5.01µM*
c1ccc(-c2nn(-c3ccccc3)[n+](-c3ccccc3)n2)cc1	3.5	?	nt	nt	nt
CNC(=O)c1c(NC(=O)c2ccc(S(=O)(=O)N3CCCC(C)C3)cc2)sc2c1CCC2 (centres undefined)	nt	nt	4.6%	nt	nt
Cc1ccc(OCCSc2ncnc3sc(C)c(C)c23)cc1C	4.0	-7.3%	-12.2%	11.2µM*	-14.6%
S=c1[nH]nc(-c2ccc(Cl)cc2)n1/N=C/c1cccs1	13.7	13.0%	1.0%	3.55µM*	-20.0%
O=C(/C=C/c1ccccc1)Nc1nnc(-c2ccco2)o1	63.8	14.0%	-1.7%	2.24µM*	5.01µM*
CC(=Nc1ccccc1O)c1sc2ccccc2c1O	15.1	-46.3%	6.0%	2µM*	?
O=C(CSc1nccn1-c1ncc(C(F)(F)F)cc1Cl)c1ccc(Br)cc1	-0.1	-4.5%	-4.8%	11.2µM*	?
CN(C)CCNC(=S)Nc1cccc(Cl)c1	15.8	-2.7%	-1.8%	-15.1%	-7.7%
Cc1nn(-c2cccc(Cl)c2)c(Cl)c1/C=N/NC(=O)c1cccs1	-1.4	5.3%	2.3%	?	12.6µM*
COc1ccc2c(c1)CCC1=C2NC(=S)NC1c1ccc(N(C)C)cc1 (centres undefined)	-27.9	-3.9%	-1.3%	2.82µM*	3.55µM*
CCc1ccc(C(=O)CN(C#N)c2nc(C)cc(C)n2)cc1	-7.4	-28.0%	3.9%	11.2µM*	-25.2%
COCCn1c(=O)[nH]c2cc(C(=O)N3CCN(c4cccc(C)c4C)CC3)ccc2c1=O	-12.3	5.9%	-3.2%	36.7%	-1.8%
O=C(Nc1ccccc1)N1CCCN(c2ccc(C(F)(F)F)cc2[N+](=O)[O-])CC1	-19.1	17.2%	1.2%	?	?
Cc1nn(-c2ccccc2)c(C)c1C(=O)Nc1nnc(-c2ccco2)o1	-8.2	-2.6%	3.2%	0.355µM*	-16.6%[0.365 µM]
CCOc1ccc(/C=N/Nc2nc(=O)[nH]nc2C)cc1OC	-2.8	-7.4%	-8.7%	12.6µM*	-1.0%
Cc1ccc2nc(N(CCCN(C)C)C(=O)c3cc(-c4cccs4)nc4ccccc34)sc2c1	-0.7	-50.4%	7.9%	14.1µM*	?
OCCCCc1nccc2c1[nH]c1ccccc12	13.6	-2.7%	-4.1%	11.6%	0.1%
CCS(=O)(=O)N1CC(=O)N(c2cc(C)cc(C)c2)C(C)(C(=O)NC2CCCCC2)C1 (centres undefined)	nt	nt	-38.1%	nt	nt
Oc1cc2c(cc1O)C1c3ccc(O)c(O)c3OCC1(O)C2 (centres undefined)	-13.9	-30.8%	-5.6%	?	12.6µM*!
Cc1ccc(S(=O)(=O)Nc2cc3c(cc2Cl)n(C)c(=O)c(=O)n3C)cc1	nt	nt	-2.0%	nt	nt
Brc1ccccc1-c1nc2c3ccccc3ncn2n1	-10.2	-19.1%	11.6%	nt	nt
COc1ccc2c(C)cc(SCC(=O)Nc3nsc(-c4ccccc4C)n3)nc2c1	nt	nt	0.7%	nt	nt
OCc1ccc(-c2ccc(-c3ccc(CO)s3)o2)s1	nt	nt	nt	0.631µM*	1.58µM*
SMILES	Giardia killer	Integrin act MD	ERG-DNA inh	RORgamma inh	Gal4-VP16 FLuc
COCCN=C1OC(=O)N2C(=O)C3=C4C(C[C@H]5C(=O)N(c6ccccc6)C(=O)[C@H]5[C@H]4[C@@]12Cc1ccccc1)[C@H]1C(=O)N(c2ccccc2)C(=O)[C@H]1[C@H]3C (some centres undefined)	nt	nt	nt	42.7%	19.1%
CCN(CC)c1ccc(/C=N/NC(=O)c2c(-c3ccccc3)noc2C)cc1	-8.5	-33.4%	-0.8%	11.2µM*	?
Cc1ccc(OC(F)F)c(NC(=O)Nc2cccc(C(F)(F)F)c2)c1	18.3	-60.6%	3.3%	5.01µM*	6.31µM*
CC(C)(C)c1ccc(C(=O)N2CCCCCC2=O)cc1	-9.9	-13.8%	13.0%	?	2.24µM*
CC1=C(C(=O)N(C)C)CC(CC(=O)NCCc2ccccn2)C(=O)N1CCCN1CCCC1=O (centres undefined)	nt	12.4%	nt	nt	nt
Cc1cc(C)nc(NN2C(=O)/C(=C/c3ccccc3)SC2=S)n1	1.4	-34.7%	4.9%	12.6µM*	-11.6%
O=C(COc1ccccc1-c1ccccc1)NNC(=O)NC1CCCCC1	-9.5	-21.7%	-6.6%	16.8%	1.9%
COc1ccc(C(=O)/C(=C/c2cccs2)c2nc3ccccc3o2)cc1	-4.0	-25.8%	-8.9%	3.16µM*	?
CC1=NN(c2nc(-c3ccc(C)cc3)cs2)C(=O)C1N=Nc1cccc(C)c1 (centres undefined)	5.4	-11.2%	-1.6%	7.08µM*	?
O=S(=O)(c1ccc(Br)cc1)N1CCN(c2nc(-c3ccccc3)nc3ccccc23)CC1	-14.1	nt	nt	nt	nt

High-throughput results as filed in PubChem BioAssay.
